mut p53 react: mutant p53 pathway reactivation; activation, % at 9.98 µM; SW480 PUMA-promoter luciferase; actives 1.5% (n = 28,000); in the data active = activation above about 52%; inconclusive = no clear call, values can overlap the other calls
STK33 kin inh: inhibitors of human STK33 kinase | inhibition, % at 12.5 µM | AID 2322 | Q9BYT3 | ADP-Glo luminescence, MBP substrate | actives 0.44% (n = 27,000); in the data active = inhibition above about 20%; inconclusive = no clear call, values can overlap the other calls
ID4 binder: binders of human ID4 protein; actives 1.2% (n = 31,000); calls only; P47928; small molecule microarray, Flag-ID4 binding, fluorescence F/B; AID 624137; call rule not given here;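 note: a binder raises fluorescence above local background on the spot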
Target sequence (P47928 whole entry, looked up): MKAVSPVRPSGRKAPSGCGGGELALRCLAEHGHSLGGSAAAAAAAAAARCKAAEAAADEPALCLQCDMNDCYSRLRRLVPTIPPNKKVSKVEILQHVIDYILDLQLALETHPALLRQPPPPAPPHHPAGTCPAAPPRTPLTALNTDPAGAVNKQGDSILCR
The depositor's hits bear a star; i = inactive; ? = inconclusive; . = no result given; + = active, no number. Only some compounds are listed: those with a hit (about 2% of all), similar ones and a draw of the others.

SMILES	mut p53 react	STK33 kin inh	ID4 binder
NC(=O)CCCc1c[nH]c2ccccc12	79*	2	i
CN(C)c1ccc(C(=C2C=CC(=[N+](C)C)C=C2)c2ccc(N(C)C)cc2)cc1	.	76*	.
O=C(Cn1cnc2ccccc2c1=O)Nc1ccc2c(c1)oc1ccccc12	43	6	i
COC(=O)c1ccccc1NC(=O)CSc1nnc(-c2ccc(Cl)cc2)o1	20	5	i
COc1cccc(-c2ccc3c(c2)O[C@H](CN(C)C(C)=O)[C@@H](C)CN([C@@H](C)CO)S3(=O)=O)c1	-3	.	.
Cc1ccc(Cl)cc1NC(=O)C(C)NS(=O)(=O)c1ccc(Br)cc1 (stereo unspecified)	1	-1	i
CC(C)(C)C(=O)Nc1ccccc1Cc1ccccc1	.	-1	.
CCc1cccc(OCC(=O)Nc2cc([N+](=O)[O-])ccc2O)c1	74*	-3	i
CCn1c(SCC(=O)Nc2ccc(C(=O)O)cc2)nnc1-c1ccc(C)cc1	-2	5	i
O=C(Nc1ccc(S(=O)(=O)N2CCOCC2)cc1)c1cc(-c2ccncc2)nc2c(Cl)cccc12	-21	2	i
O=C(O)C1CC1C(=O)Nc1ccc(Oc2ccc(Cl)cc2C2CCCCC2)nc1 (stereo unspecified)	.	-6	.
COc1cc(Cc2nccc3cc(OC)c(OC)cc23)c(NC(=O)c2cccc(Br)c2)cc1OC	-3	2	i
COC(=O)c1sccc1-c1ccc(-c2ccn(C(=O)c3ccc(Cl)cc3)n2)o1	97*	.	i
C[C@@H]1CN([C@H](C)CO)C(=O)c2cc(-c3cccnc3)cnc2O[C@H]1CN(C)C	.	.	i
NNC(=O)CNC(=O)c1ccccc1	.	-1	.
C[C@@H]1CN([C@@H](C)CO)C(=O)c2cc(-c3ccncc3)cnc2O[C@H]1CN(C)Cc1ccc(Oc2ccccc2)cc1	-18	.	+
OC(COc1ccc(Cl)cc1)Cn1cnc(-c2ccccc2)c1 (stereo unspecified)	-1	21*	i
O=c1c2ccccc2nc(-c2cccs2)n1NCc1ccccc1F	35	.	i
CCN(CC)S(=O)(=O)c1cccc(C(=O)NN)c1	.	3	.
Cc1ccccc1-c1nc2cc(NC(=O)COc3ccc(Cl)cc3)ccc2o1	71*	-4	i
O=S(=O)(N[C@@H]1CCCN(Cc2ccc(OCCO)cc2)C1)c1ccc2ccccc2c1	.	.	i
Cc1ccc(C)c(-c2csc(N)c2C#N)c1	2	.	i
COc1ccc(OCC(=O)Nc2ccc(-c3nc4cc(C)ccc4o3)cc2)cc1	-45	-1	i
FC(F)(F)Oc1ccc(Nc2n[nH]c(=S)s2)cc1	75*	.	i
O=C(Nc1ccccc1C(=O)NCCOc1ccccc1)c1ccc(Cl)cc1	24	0	i
SMILES	mut p53 react	STK33 kin inh	ID4 binder
Cc1ccc2nc(-c3ccc(NC(=O)C(C)Oc4ccc5c(C)cc(=O)oc5c4)cc3)sc2c1 (stereo unspecified)	77*	10	i
CCc1cc(C)cc(OCCn2cc(C=C3C(=O)NC(=O)NC3=O)c3ccccc32)c1	.	2	.
COC(=O)CCCCCCC(=O)Nc1ccc(C2OC(CN(C)Cc3ccccc3)CC(c3ccccc3)O2)cc1 (stereo unspecified)	.	.	i
COc1ccc(-c2cc(C(F)(F)F)nc(SCC(=O)N(C)c3ccccc3)n2)cc1OC	5	-2	i
CCC(=O)N(C)C[C@@H]1Oc2cc(-c3cccc(OC)c3)ccc2S(=O)(=O)N([C@@H](C)CO)C[C@@H]1C	4	.	+
O=C(CSc1nnc(NC(=O)c2ccc(Cl)c(Cl)c2)s1)Nc1ccc(F)c(F)c1F	25	.	i
O=C(Nc1sc2c(c1C(=O)NCc1cccnc1)CCCC2)c1ccco1	29	12	i
Cc1nc(C(N)=NC(=O)c2ccc(OC(F)(F)F)cc2)cs1	.	-2	.
Cc1cc(C)c(C)c(OCC(=O)NCc2ccccn2)c1	8	-1	i
COc1ccc(NC(=O)NCCc2ccccc2OC)c(OC)c1	7	2	i
CCOC(=O)CSc1ncnc2c1sc1nc3c(cc12)COC(C)(C)C3	-17	0	i
CCN(CC)S(=O)(=O)c1ccc(Cl)c(C(=O)Oc2ccc(C)c(C)c2)c1	.	-1	.
CC1(C)CC(=O)c2c(O)cc(OCC(=O)c3ccc(-c4ccccc4)cc3)cc2O1	-19	3	i
Cc1ccc(NC(=O)C2CC(=O)n3cnnc3N2)cc1 (stereo unspecified)	1	1	i
C[C@H](CO)N1C[C@H](C)[C@@H](CN(C)C(=O)Nc2cccc3ccccc23)Oc2ccc(NC(=O)CCCN(C)C)cc2C1=O	6	.	+
CN(C)CCCCCCNC(=O)[C@@H]1C[C@@H]2C(=O)N3CCC[C@H]3C(=O)N2[C@@H]1c1ccc(O)cc1	.	2	+
Cc1csc(SCC(=O)Nc2ccc3c(c2)OCCO3)n1	61*	-1	i
COc1cccc2cc(C(=O)NCc3ccccn3)c(=O)oc12	84*	-3	i
Cc1cc(=O)oc2cc(OC(C)C(=O)Nc3sc4c(c3C#N)CCCC4)ccc12 (stereo unspecified)	4	-1	i
Cc1cc(OCC(=O)Nc2ccc(CC#N)cc2)ccc1[N+](=O)[O-]	9	-1	i
CC(C)CNC(=O)C(=O)NCc1ccccn1	2	-5	i
O=C(NCc1nc2ccccc2[nH]1)C1=C[C@H](c2ccccc2)C[C@H](OCCCCO)O1	.	.	i
C=CCc1c(C)nc(OCC(=O)OCC)c(C#N)c1C	.	1	.
Cc1[nH]c2ccccc2c1C(=O)CSc1nc2ccccc2[nH]1	62*	1	i
Cc1ccccc1OCCn1c(C(C)O)nc2ccccc21 (stereo unspecified)	-3	0	i
SMILES	mut p53 react	STK33 kin inh	ID4 binder
CC(CNc1ccccc1)C(=Nc1ccccc1)Nc1ccccc1 (stereo unspecified)	.	8	.
Cc1ccc(NC(=O)COc2ccc(Cl)c(C)c2)c([N+](=O)[O-])c1	59*	9	i
O=C(NCc1ccc(F)cc1)[C@H]1C[C@H]2C(=O)N[C@@H](Cc3ccccc3)C(=O)N2[C@H]1c1ccc(O)cc1	.	-1	.
Cc1ccc(S(=O)(=O)NCCCO)cc1C(=O)O	30	-1	+
COc1ccc(NC(=O)c2ccco2)cc1NC(=O)C(C)Oc1ccc(Cl)cc1Cl (stereo unspecified)	-9	5	i
COc1ccc(C#Cc2ccc3c(c2)[C@]2(C(=O)N3)[C@H](C(=O)N3CCN(c4ncccn4)CC3)[C@H]3C(=O)O[C@H](c4ccccc4)[C@H](c4ccccc4)N3[C@@H]2c2ccccc2OCCO)cc1	.	8	.
CC/C=C\C[C@@H]1C(=O)C=C[C@@H]1CCCCCCCC(=O)O	9	-13	.
COc1cc(OC)c2c(=O)c(OC)c(-c3ccccc3)oc2c1	0	-2	.
Cc1ccc(NC(=O)COc2ccccc2Cl)c([N+](=O)[O-])c1	60*	1	i
O=C1C=CC(O)(/C=C/C(=O)OC[C@H]2O[C@@H](Oc3ccc(O)cc3)[C@H](O)[C@@H](OC(=O)/C=C/C3(O)C=CC(=O)C=C3)[C@@H]2O)C=C1	18	52*	i
Cc1ccc2oc(-c3ccc(C)c(NC(=O)COc4ccc(Br)cc4)c3)nc2c1	65*	3	i
O=C(NCc1ccc(F)cc1)[C@H]1C[C@H]2C(=O)N[C@@H](Cc3ccccc3)C(=O)N2[C@H]1c1cccc(OCCO)c1	.	5	+
Cc1cc(OCC(=O)Nc2ccccc2C(N)=O)c(C)cc1Br	32	0	i

Compound activity deposited in PubChem BioAssay by Broad Institute.
